# Assay outcomes as filed in PubChem BioAssay.
# Most compounds without a hit are left out; they make up all but 19% or so of the library.
# IL-1B inflam inh – qHTS for Inhibitors of Inflammasome Signaling: IL-1-beta AlphaLISA Primary Screen; THP-1 LPS/ATP IL-1B secretion, AlphaLISA, 16 h; hits give low values; activity change, % at 57.5 µM; actives 4.7% (n = 360,000); AID 743279, 2014; in the data active = activity change below about -50%; inconclusive = mostly about -30% to -49%; also: % is scaled to controls: 0 for no effect and ±100 for the full control effect
#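 Secreted IL-1B measured by AlphaLISA bead assay after 16 h compound exposure of THP-1 cells; compounds (final up to 57.5 uM) added 1 h before LPS (250 ng/mL) and ATP (1.25 mM) stimulation; lower signal means less secretion.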
# BCR signal inh – qHTS Assay to Find Inhibitors of Chronic Active B-Cell Receptor Signaling | ABC-DLBCL IkBa-CBG/CBR reporter, luminescence ratio, 4 h | Potency, µM (highest dose often 46.1 µM), inactives show at the top dose activity change, negative = inhibition, hits mostly inhibitors | actives 0.05% (n = 340,000); active = well fitted inhibition curve with a large enough effect in the signal ratio, with a control signal flat, not every such curve was filed as active; inconclusive = small, poorly fitted or top-dose-only effect, or effect the other way, or a change in a side signal; the % refers to the signal ratio;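 also: potency is read from the fitted curve at half-maximal effect; plate controls were basal doxycycline-induced cells for no effect and cells given 10 µM MG132 for full effect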
#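 Compounds up to 46 uM were incubated four hours with TMD8 cells whose green CBG68 luciferase is fused to IkappaBalpha; red CBR luminescence normalised the signal, and concentration-effect curves were fitted to fusion, red and ratio data.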
# DT40 TDP1 no CPT – qHTS for Inhibitors of human tyrosyl-DNA phosphodiesterase 1 (TDP1): qHTS in cells in absence of CPT; DT40 Tdp1-/- hTDP1 cells, no CPT, ATP luminescence, 48 h; Potency, µM (top dose mostly 46.2 µM), without a hit: top-dose activity change, negative = growth inhibition, hits mostly inhibitors; actives 15% (n = 420,000); also: potency is read from the fitted curve at half-maximal effect; % is scaled to controls: 0 for no effect and ±100 for the full control effect; nearly all actives have a fitted effect of over 55% in size
#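 Chicken DT40 Tdp1-/- cells stably complemented with human TDP1 were seeded at 400 cells/well with DMSO in place of 20 nM camptothecin. After compound pinning, cells grew at least 48 hr at 37 °C; viability read by CellTiter-Glo luminescence.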
# MCF10A rerep – A quantitative high throughput screen for small molecules that induce DNA re-replication in MCF 10a normal breast cells. MCF 10A DNA re-replication, Hoechst nuclear intensity, 48 h. Potency, µM (top dose mostly 46.1 µM), without a hit: at the top dose activity, positive = re-replication, actives largely listed as activators. actives 2.9% (n = 350,000). AID 624296, 2012; also: potency is read from the fitted curve at half-maximal effect; % of control where 0% means no effect; nearly all actives have a fitted effect of over 50% in size
# SW480 rereplic – A quantitative high throughput screen for small molecules that induce DNA re-replication in SW480 colon adenocarcinoma cells. SW480 DNA re-replication, Hoechst DNA content imaging, 48 h. Potency, µM (series often up to 46.1 µM), inactives show at the highest dose re-replication activation, usual class: activators. actives 1.8% (n = 340,000); also: potency is read from the fitted curve at half-maximal effect; % of control where 0% means no effect; nearly all actives have a fitted effect of over 55% in size
#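 DNA re-replication was detected as more nuclei of elevated Hoechst intensity after 48 hr exposure to compound (23 nL pinned per well of 250 cells).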
# DT40 TDP1 CPT – qHTS for Inhibitors of human tyrosyl-DNA phosphodiesterase 1 (TDP1): qHTS in cells in presence of CPT; chicken DT40 Tdp1-/-;hTDP1 cells + 20 nM CPT, ATP luminescence, 48 h; Potency, µM (top dose mostly 46.2 µM), for inactives: at the highest dose activity change, negative = growth inhibition, most hits filed as inhibitors; actives 12% (n = 420,000); AID 686979, 2013; also: potency is read from the fitted curve at half-maximal effect; % is scaled to controls: 0 for no effect and ±100 for the full control effect; nearly all actives have a fitted effect of over 55% in size
#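 Cell growth measured by CellTiter-Glo luminescence after a minimum 48 h, 37 C compound exposure with 20 nM CPT in Tdp1-knockout DT40 cells stably expressing hTDP1, seeded 400/well; qHTS titration format.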
# Starred values were filed as active, the others as inactive; ? = inconclusive; nt = not tested or not shown; [ ] = remark or other dose. Unless noted, calls follow the shape of the dose curve; as a rule, active = well fitted curve in the direction sought with a large enough effect; inconclusive = small, poorly fitted or top-dose-only effect, or another doubt; inactive = no such curve, though single readings can be large; an effect the other way counts as inactive or inconclusive.
SMILES,IL-1B inflam inh,BCR signal inh,DT40 TDP1 no CPT,MCF10A rerep,SW480 rereplic,DT40 TDP1 CPT
CC(C)(C)CC(C)(C)Nc1c(-c2ccc(O)cc2)nc2cnccn12,-14.8,nt,25.9µM*,28.2%,7.8%,18.4µM*
COc1ccccc1-c1ccc2ncnc(Nc3ccccc3)c2c1,nt,nt,-93.8%,nt,nt,20.6µM*
CC1C(=O)N(Cc2cn(CCC3OCCCO3)nn2)CCS(=O)(=O)N1Cc1ccc(-c2cccc(CO)c2)cc1 (centres undefined),86.8,nt,?,nt,nt,-21.9%
CCOC(=O)CC1=C(C(=O)OCC)C(c2ccncc2)C(C#N)=C(N)O1 (centres undefined),-11.4,?,?,1.2%,-1.9%,?
COc1cccc(-c2cc(C(=O)NCc3ccccc3)no2)c1,nt,nt,-16.1%,nt,nt,2.7%
Cn1ncc(N=Cc2c(O)ccc3ccccc23)c1C(=O)N1CCOCC1,19.3,nt,-19.9%,-2.5%,1.1%[9.22 µM],0.6%
CCOC(=O)C1CCN(C(=O)CSc2nc3ncccc3[nH]2)CC1,4.5,?,-17.1%,19.8%,0.7%,9.7%
CCN1N=C(c2ccccc2)Cn2c1nc1ccccc12,1.3,?,16.4µM*,27.2%,1.9%,?
O=C(NNc1ccccc1)c1ccc(Cl)c(Cl)c1,-10.2,nt,-4.0%,?,0.7%,-6.4%
CCn1nc(C(=O)Nc2nc3ccc(C)cc3s2)c2ccccc2c1=O,-8.0,?,-21.5%,23.1µM*,20.6µM*,-18.5%
CCCCC(CC)Cn1c(O)c(/C=C2\C=NN=C2c2ccccc2)sc1=S (centres undefined),-104.2*,-1.4%,?,?,3.2%,?
COc1ccc(N2C3=C(C(=O)CC(C)(C)C3)C(c3ccccc3OC)C3=C2CC(C)(C)CC3=O)cc1,-85.5*,1.1%,16.4µM*,16.4µM*,18.4µM*,?
Cc1sc2ncnc(N3CCC(C(=O)NNC(=O)COc4ccccc4F)CC3)c2c1C,6.4,0.1%,?,?,1.1%,?
C[C@H]1CN([C@@H](C)CO)C(=O)CCCn2nncc2CO[C@@H]1CN(C)C(=O)NC1CCCCC1,9.4,nt,15.1%,nt,nt,11.2%
CC1CN(C(=O)N2CCC(C(=O)NCc3ccccc3F)CC2)c2cc(Cl)ccc2O1 (centres undefined),nt,nt,14.6µM*,nt,nt,20.6µM*
COc1cc(C)ccc1OCC(=O)NC1CCCCCC1,1.7,-0.1%,?,-2.1%,1.0%,0.1%
COc1ccc2c(C)c(CC(=O)N3CCN(C(=O)C4COc5ccccc5O4)CC3)c(=O)oc2c1C (centres undefined),?,6.4%,?,?,16.4µM*,?
COc1ncc2ncc(=O)n(Cc3ccc(F)cc3)c2n1,nt,nt,-24.3%,nt,nt,-2.6%
Cc1ccc(-n2c(-c3ccccc3)c[n+]3c2CCC3)cc1,-73.1*,-3.5%,0.651µM*,12.1%,1.5%,1.03µM*
O=C(OC1CC2CC1[C@H]1CCCCN1C2=O)N1CCN(S(=O)(=O)c2ccccc2)CC1 (some centres undefined),36.0,nt,?,nt,nt,-23.6%
Cn1cc(-c2nc3cnc(N4CCNCC4)nc3n(C)c2=O)c2ccccc21,nt,nt,5.8µM*,nt,nt,5.17µM*
C[C@@H]1CN([C@@H](C)CO)S(=O)(=O)c2ccc(Br)cc2O[C@H]1CN(C)Cc1ccc(-c2ccccc2)cc1,-27.8,nt,5.8µM*,nt,nt,20.6µM*
COc1ccc(-n2cc(C(=O)Nc3ccccc3C#N)c3ccccc3c2=O)cc1,nt,nt,?,nt,nt,-18.1%
CCN1CCN(S(=O)(=O)c2cc(OC)ccc2OC)CC1,13.9,-2.4%,3.1%,2.9%,-0.7%,1.0%
O=C1C[C@H]2[C@H](CO)[C@@H](OC(=O)c3ccc(-c4ccccc4)cc3)C[C@H]2O1,?,?,16.4µM*,-0.1%,-0.7%,?
SMILES,IL-1B inflam inh,BCR signal inh,DT40 TDP1 no CPT,MCF10A rerep,SW480 rereplic,DT40 TDP1 CPT
CCn1c(/C=C/c2ccc(F)cc2)nc2ccccc2c1=O,nt,?,?,1.9%,?,?
CCOC(=O)CCCc1sc(N)nc1-c1[nH]c(=O)[nH]c1C,-82.6*,3.3%,-3.4%,3.9%,?,?
CCOC(=O)C1CCCN(Cc2nc(N)nc(Nc3ccc(Cl)cc3)n2)C1 (centres undefined),-5.2,2.2%,16.4µM*,25.3%,0.6%,?
COc1cccc(CN(C)C(=O)c2ccc(OCC(=O)Nc3cccc(C(F)(F)F)c3)c(OC)c2)c1,-62.3*,-20.1%,9.2µM*,16.3%,-3.6%,10.3µM*
COc1ccc(-n2c(-c3ccc(Cl)cc3)cc3c2CC(C)(C)CC3=O)c(OC)c1,nt,nt,18.4µM*,nt,nt,23.1µM*
O=C(Cn1ncc2c3ccccc3n(Cc3cccc(Cl)c3)c2c1=O)N1CCCCC1,nt,nt,11.6µM*,nt,nt,20.6µM*
Cc1ccc(S(=O)(=O)N2CCCCC2)cc1NC(=O)c1ccc2ccccc2n1,-3.0,8.4%,-18.2%,0.2%,-0.6%,0.9%
O=C1[C@H]2[C@@H](c3ccc(C(F)(F)F)cc3)N[C@]3(CCCN(CC4CCCCC4)C3=O)[C@H]2C(=O)N1Cc1ccccc1,-28.9,nt,23.1µM*,nt,nt,23.1µM*
CCCN1CCN(C(=O)c2ccc3[nH]c(C)c(C)c3c2)CC1,3.1,nt,-3.9%,nt,nt,-12.4%
COc1ccc(NC(=O)CN(C)C(=O)c2cc(-c3ccc(Cl)cc3)nc3ccccc23)cc1,-6.5,2.8%,20.6µM*,18.4µM*,8.7%,?
Cc1nn(C)cc1C1C2=C(CC(C)(C)CC2=O)N(c2ccccc2)C2=C1C(=O)CC(C)(C)C2,20.6,-3.8%,-9.9%,-4.2%,-4.0%,-6.9%
COc1ccccc1N1CCN(C(=O)Cn2cnc3c2c(=O)n(C)c(=O)n3C)CC1,16.6,-17.1%,-25.4%,4.8%,-11.7%,?
